# Reference: the supplement of paper PMC6522484
# ± gives the standard deviation of the averaged measurements.
# Columns and labels:
# DLD1 [1] = experiment: cell viability (CellTiter-Glo) relative to plate median (fraction of plate median); higher = more viable cells; conditions: 5 µM; treatment time 24 h; reporter: 7TFP
# Method in brief: (§1)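 Colorectal cancer cell lines stably transduced with lentiviral TCF/Wnt firefly luciferase reporters (7TFP or TCF4/Wnt) were seeded in 384-well plates. 24 h later they received library compounds at a final 5 µM for 24 h. Parallel plates were read for firefly luciferase or CellTiterGlo luminescence on a Tecan F500 reader. Each well's signal was normalised to the plate median (webcellHTS2, additive, no log transformation), and the mean of two independent replicates is reported.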
# HCT116 [2] = experiment: as above; conditions: 5 µM; treatment time 24 h; reporter: TCF4/Wnt
# Method in brief: as §1
# SW480 [3] = experiment: as above; conditions: 5 µM; treatment time 24 h; reporter: 7TFP
# Method in brief: as §1
# DLD1 [4] = experiment: TCF/Wnt firefly luciferase reporter signal relative to plate median (fraction of plate median); higher = higher Wnt reporter signal; conditions: 5 µM; treatment time 24 h; reporter: 7TFP
# Method in brief: as §1
# SW480 [5] = experiment: as above; conditions: 5 µM; treatment time 24 h; reporter: 7TFP
# Method in brief: as §1
# DLD1 [6] = experiment: cell viability (CellTiter-Glo) relative to plate median (fraction of plate median); higher = more viable cells; conditions: 10 µM, treatment time 24 h
# Method in brief: as §1, with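 “received kinase inhibitor” for “received”, “final 10” for “final 5”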
# HCT116 [7] = experiment: as above; conditions: 10 µM; treatment time 24 h; reporter: TCF4/Wnt
# Method in brief: as §1, with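 “received kinase inhibitor” for “received”, “final 10” for “final 5”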
# SW480 [8] = experiment: as above; conditions: 10 µM; treatment time 24 h; reporter: 7TFP
# Method in brief: as §1, with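 “received kinase inhibitor” for “received”, “final 10” for “final 5”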
# DLD1 [9] = experiment: TCF/Wnt firefly luciferase reporter signal relative to plate median (fraction of plate median); higher = higher Wnt reporter signal; conditions: 10 µM, treatment time 24 h
# Method in brief: as §1, with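 “received kinase inhibitor” for “received”, “final 10” for “final 5”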
# HCT116 [10] = experiment: as above; conditions: 10 µM; treatment time 24 h; reporter: TCF4/Wnt
# Method in brief: as §1, with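 “received kinase inhibitor” for “received”, “final 10” for “final 5”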
# SW480 [11] = experiment: as above; conditions: 10 µM; treatment time 24 h; reporter: 7TFP
# Method in brief: as §1, with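 “received kinase inhibitor” for “received”, “final 10” for “final 5”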
smiles,measurement,setting,value
O=[N+]([O-])c1cc([As](=O)(O)O)ccc1O,cell viability,DLD1 [1],1.07 ± 0.14
same,cell viability,HCT116 [2],1.07 ± 0.14
same,cell viability,SW480 [3],1.075 ± 0.0071
same,TCF/Wnt firefly luciferase reporter signal,DLD1 [4],1.01 ± 0.19
same,TCF/Wnt firefly luciferase reporter signal,SW480 [5],0.959 ± 0.1
O=[N+]([O-])c1cc(O)c(O)c([N+](=O)[O-])c1,cell viability,DLD1 [1],0.891 ± 0.081
same,cell viability,HCT116 [2],0.942 ± 0.096
same,cell viability,SW480 [3],1.03 ± 0.073
same,TCF/Wnt firefly luciferase reporter signal,DLD1 [4],0.831 ± 0.27
same,TCF/Wnt firefly luciferase reporter signal,SW480 [5],0.852 ± 0.044
CC(C)(C)NCC(O)c1cc(Cl)c(N)c(Cl)c1 (configuration not stated),cell viability,DLD1 [1],1.01 ± 0.024
same,cell viability,HCT116 [2],1.03 ± 0.05
same,cell viability,SW480 [3],0.922 ± 0.012
same,TCF/Wnt firefly luciferase reporter signal,DLD1 [4],0.97 ± 0.038
same,TCF/Wnt firefly luciferase reporter signal,SW480 [5],0.942 ± 0.0071
Cc1ccccc1-n1c(Cn2ncc3c(N)ncnc32)nc2cccc(C)c2c1=O,cell viability,DLD1 [6]; reporter: 7TFP,1.07 ± 0.028
same,cell viability,DLD1 [6]; reporter: TCF4/Wnt,1.03
same,cell viability,HCT116 [7],1.22 ± 0.21
same,cell viability,SW480 [8],1 ± 0.036
same,TCF/Wnt firefly luciferase reporter signal,DLD1 [9]; reporter: 7TFP,1.11 ± 0.13
same,TCF/Wnt firefly luciferase reporter signal,DLD1 [9]; reporter: TCF4/Wnt,0.77 ± 0.022
same,TCF/Wnt firefly luciferase reporter signal,HCT116 [10],0.604 ± 0.42
same,TCF/Wnt firefly luciferase reporter signal,SW480 [11],0.879 ± 0.2
CC1(C)C2CC(=O)[C@]3(C)C(CC[C@@]4(C)[C@H](c5ccoc5)OC(=O)[C@H]5O[C@]543)[C@@]2(C)C(=O)C[C@H]1O (some centres not stated),cell viability,DLD1 [1],1.015 ± 0.0071
same,cell viability,HCT116 [2],0.988 ± 0.018
same,cell viability,SW480 [3],1.01 ± 0.071
same,TCF/Wnt firefly luciferase reporter signal,DLD1 [4],0.918 ± 0.037
same,TCF/Wnt firefly luciferase reporter signal,SW480 [5],0.965 ± 0.079
COC[C@H]1OC(=O)c2coc3c2[C@@]1(C)C1=C(C3=O)[C@@H]2CCC(=O)[C@@]2(C)C[C@H]1OC(C)=O [Wortmannin],cell viability,DLD1 [6]; reporter: 7TFP,0.844 ± 0.016
same,cell viability,DLD1 [6]; reporter: TCF4/Wnt,0.8345 ± 0.0064
same,cell viability,HCT116 [7],0.733 ± 0.091
same,cell viability,SW480 [8],0.963 ± 0.035
same,TCF/Wnt firefly luciferase reporter signal,DLD1 [9]; reporter: 7TFP,0.662 ± 0.033
same,TCF/Wnt firefly luciferase reporter signal,DLD1 [9]; reporter: TCF4/Wnt,0.821 ± 0.059
same,TCF/Wnt firefly luciferase reporter signal,HCT116 [10],0.699 ± 0.021
same,TCF/Wnt firefly luciferase reporter signal,SW480 [11],0.856 ± 0.54
Cc1ccccc1-n1c(Cn2cnc3c(N)ncnc32)nc2cccc(C)c2c1=O,cell viability,DLD1 [6]; reporter: 7TFP,1.05 ± 0.05
same,cell viability,DLD1 [6]; reporter: TCF4/Wnt,0.964 ± 0.029
same,cell viability,HCT116 [7],1.19 ± 0.064
same,cell viability,SW480 [8],0.947 ± 0.027
same,TCF/Wnt firefly luciferase reporter signal,DLD1 [9]; reporter: 7TFP,1.02 ± 0.021
same,TCF/Wnt firefly luciferase reporter signal,DLD1 [9]; reporter: TCF4/Wnt,0.941 ± 0.027
same,TCF/Wnt firefly luciferase reporter signal,HCT116 [10],1.18 ± 0.057
same,TCF/Wnt firefly luciferase reporter signal,SW480 [11],0.9485 ± 0.005
COc1cc2ccc(=O)oc2c2ccoc12,cell viability,DLD1 [1],0.932 ± 0.077
same,cell viability,HCT116 [2],1.01 ± 0.02
same,cell viability,SW480 [3],0.9355 ± 0.0035
same,TCF/Wnt firefly luciferase reporter signal,DLD1 [4],0.968 ± 0.17
same,TCF/Wnt firefly luciferase reporter signal,SW480 [5],0.996 ± 0.063
C[C@@H]1O[C@@H](O[C@H]2CC[C@]3(C=O)[C@H]4CC[C@]5(C)[C@@H](C6=CC(=O)OC6)CC[C@]5(O)[C@@H]4CC[C@]3(O)C2)[C@H](O)[C@H](O)[C@H]1O,cell viability,DLD1 [1],0.885 ± 0.13
same,cell viability,HCT116 [2],0.4 ± 0.12
same,cell viability,SW480 [3],0.913 ± 0.025
same,TCF/Wnt firefly luciferase reporter signal,DLD1 [4],0.178 ± 0.15
same,TCF/Wnt firefly luciferase reporter signal,SW480 [5],0.263 ± 0.043
COc1ccc(C[C@H]2NC[C@H](O)[C@H]2OC(C)=O)cc1,cell viability,DLD1 [1],0.831 ± 0.052
same,cell viability,HCT116 [2],0.513 ± 0.065
same,cell viability,SW480 [3],1.06 ± 0.042
same,TCF/Wnt firefly luciferase reporter signal,DLD1 [4],0.248 ± 0.011
same,TCF/Wnt firefly luciferase reporter signal,SW480 [5],0.357 ± 0.036
CCN1CCN(C(=O)Cc2ccc(Nc3ncc(F)c(Nc4ccc(C(=O)Nc5ccccc5Cl)cc4)n3)cc2)CC1 [Aurora A Inhibitor I],cell viability,DLD1 [6]; reporter: 7TFP,0.955 ± 0.036
same,cell viability,DLD1 [6]; reporter: TCF4/Wnt,1.09 ± 0.057
same,cell viability,HCT116 [7],1.09 ± 0.14
same,cell viability,SW480 [8],0.927 ± 0.093
same,TCF/Wnt firefly luciferase reporter signal,DLD1 [9]; reporter: 7TFP,1.16 ± 0.057
same,TCF/Wnt firefly luciferase reporter signal,DLD1 [9]; reporter: TCF4/Wnt,1.16 ± 0.028
same,TCF/Wnt firefly luciferase reporter signal,HCT116 [10],1.21 ± 0.071
same,TCF/Wnt firefly luciferase reporter signal,SW480 [11],1.02 ± 0.035
